Assay outcomes: PubChem BioAssay, National Center for Advancing Translational Sciences (NCATS)
TDP1 cell CPT: qHTS for Inhibitors of human tyrosyl-DNA phosphodiesterase 1 (TDP1): qHTS in cells in presence of CPT. AID 686979, 2013. chicken DT40 Tdp1-/-;hTDP1 cells + 20 nM CPT, ATP luminescence, 48 h. Potency, µM (top dose mostly 46.2 µM), inactives show top-dose activity change, negative = growth inhibition, hits mostly inhibitors. 12% of 420,000 active; further: potency means the concentration at half of the fitted maximal effect; nearly all actives have a fitted effect of over 55% in size
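Chicken DT40 Tdp1-/- cells complemented with human TDP1, 400 cells/well, exposed to compounds plus 20 nM camptothecin for at least 48 h at 37 C; viability read as ATP content by CellTiter-Glo luminescence.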
HT1080 IDH1KD tx: qHTS for induction of synthetic lethality in tumor cells producing 2HG: qHTS for the HT-1080-IDH1KD cell line. Potency, µM (top dose mostly 46.1 µM), for the others: at the top dose activity, negative = toxicity, most hits filed as cytotoxic. 2% of 360,000 active. AID 686971, 2013. HT-1080 IDH1 knockdown viability, ATP luminescence, 48 h;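 further: potency means the concentration at half of the fitted maximal effect; 0% = DMSO wells and -100% = cell-free medium wells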
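Using the IDH1-knockdown HT-1080 line run in the same batch and compound series as the NT line, viability after 48 h at 37 °C was determined by CellTiter-Glo luminescence and expressed as % activity.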
IL-1B inflam inh: qHTS for Inhibitors of Inflammasome Signaling: IL-1-beta AlphaLISA Primary Screen | THP-1 LPS/ATP IL-1B secretion, AlphaLISA, 16 h; stronger effect = lower value | activity change, % at 57.5 µM | 4.7% of 360,000 active; in the data active means activity change below about -50%; inconclusive means mostly about -30% to -49%
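Secreted IL-1B measured by AlphaLISA bead assay after 16 h compound exposure of THP-1 cells; compounds (final up to 57.5 uM) added 1 h before LPS (250 ng/mL) and ATP (1.25 mM) stimulation; lower signal means less secretion.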
12-LOX inh: Primary qHTS assay for inhibitors of human arachidonate 12S-lipoxygenase (ALOX12): Round 2 | AID 1671190, 2021 | Polyunsaturated fatty acid lipoxygenase ALOX12 (Homo sapiens), P18054 | 1.1% of 580,000 active | Potency, µM (highest dose often 108 µM), for the others: at the highest dose activity change, negative = inhibition, hits mostly inhibitors | purified 12hLO, xylenol orange hydroperoxide absorbance; further: potency means the concentration at half of the fitted maximal effect
Target sequence (P18054 whole entry, looked up): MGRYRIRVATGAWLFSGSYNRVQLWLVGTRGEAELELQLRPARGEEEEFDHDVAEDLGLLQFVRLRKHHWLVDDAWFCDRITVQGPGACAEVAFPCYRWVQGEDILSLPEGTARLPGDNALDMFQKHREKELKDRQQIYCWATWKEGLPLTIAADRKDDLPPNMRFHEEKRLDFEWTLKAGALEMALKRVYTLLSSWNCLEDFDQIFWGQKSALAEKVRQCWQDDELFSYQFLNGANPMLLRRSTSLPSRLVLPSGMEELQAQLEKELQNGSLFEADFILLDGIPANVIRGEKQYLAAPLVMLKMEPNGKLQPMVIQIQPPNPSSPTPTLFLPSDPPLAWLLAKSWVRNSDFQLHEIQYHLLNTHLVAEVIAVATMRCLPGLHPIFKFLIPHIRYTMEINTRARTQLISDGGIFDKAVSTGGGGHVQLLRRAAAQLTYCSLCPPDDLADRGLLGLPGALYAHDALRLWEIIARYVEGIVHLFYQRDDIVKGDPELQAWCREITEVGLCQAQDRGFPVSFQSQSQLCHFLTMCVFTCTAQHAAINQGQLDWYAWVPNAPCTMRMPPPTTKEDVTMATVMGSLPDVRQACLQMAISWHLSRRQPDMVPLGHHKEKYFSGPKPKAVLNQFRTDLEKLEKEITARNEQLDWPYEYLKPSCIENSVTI
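Purified human 12hLO (150 nM final) in 25 mM Hepes, 0.01% Triton X-100, pH 7.0 was preincubated 15 min at room temperature with compound. Then 40 uM arachidonic acid was added, 30 min. Hydroperoxide was read by Fe-XO absorbance ratio 573/405 nm.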
TDP1 cell noCPT: qHTS for Inhibitors of human tyrosyl-DNA phosphodiesterase 1 (TDP1): qHTS in cells in absence of CPT; 15% of 420,000 active; DT40 Tdp1-/- hTDP1 cells, no CPT, ATP luminescence, 48 h; Potency, µM (series often up to 46.2 µM), inactives show at the top dose activity change, negative = growth inhibition, usual class: inhibitors; further: potency means the concentration at half of the fitted maximal effect; nearly all actives have a fitted effect of over 55% in size
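Seeded 400 DT40-hTDP1 cells/well (vehicle DMSO, no 20 nM CPT); pinned compounds; ≥48 hr at 37 °C; CellTiter-Glo luminescence as viability measure.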
HT1080NT lethal: qHTS for induction of synthetic lethality in tumor cells producing 2HG: qHTS for the HT-1080-NT fibrosarcoma cell line. HT-1080-NT fibrosarcoma viability, CellTiter-Glo ATP luminescence, 48 h. Potency, µM (doses to about 46.1 µM), without a hit: top-dose activity, negative = less viability, usual class: cytotoxic. 1.6% of 360,000 active. AID 686970, 2013;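 further: NT is the 2HG producing partner of a matched IDH1 knockdown line; potency means the concentration at half of the fitted maximal effect; 0% = DMSO-treated cells and -100% = media-only wells without cells; nearly all actives have a fitted effect of over 55% in size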
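Read-out is CellTiter-Glo luminescence after 10 minutes at room temperature, following 48 hours' compound treatment of HT-1080-NT cells (750 cells/well, RPMI, 5% FBS, 37 degrees C).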
Numbers without * were called inactive; ? = inconclusive; / = no result given; [ ] = remark or other dose. This excerpt belongs to a sample that is enriched for hits. Unless noted, the call rests on the fitted dose curve; in most records, active means well fitted curve in the direction sought with a large enough effect; inconclusive means small, poorly fitted or top-dose-only effect, or another doubt; inactive means no such curve, though single readings can be large; an effect the other way counts as inactive or inconclusive. Unless noted, on the % scale 0 is the no-effect control and ±100 the full control effect.

SMILES	TDP1 cell CPT	HT1080 IDH1KD tx	IL-1B inflam inh	12-LOX inh	TDP1 cell noCPT	HT1080NT lethal
CCCCN1C=CC(=C2C(=O)c3ccccc3C2=O)C=C1	?	23µM*	-23	-5%	?	16µM*
COc1ccc(OCC(=O)Nc2ccc(OC)c(S(=O)(=O)N3CCCCC3)c2)cc1	15µM*	?	2	-1%	12µM*	-18%
CC(C)C(=O)Nc1ccc2nc(SCC(=O)N3CCCC3)sc2c1	?	/	/	0%	?	/
COc1cc(C)ccc1Oc1ccc2c(-c3ccccc3)noc2n1	/	/	/	-4%	/	/
Cc1cnc2c(S(=O)(=O)N3CCCC3C(=O)N(C)C)cccc2c1 (configuration not stated)	/	/	/	6%	/	/
COc1ccc(CC(=O)NCC(c2cccs2)S(=O)(=O)c2ccc(F)cc2)cc1 (configuration not stated)	?	/	/	-15%	?	/
Cc1ncc2c(n1)CCCN(CC(=O)NC1CCCCCC1)C2=O	/	/	/	-2%	/	/
O=C(c1ccc(Br)cc1)c1sc(N2CCOCC2)nc1-c1ccccc1	?	-23%	-4	3%	21µM*	-20%
COc1cccc(-c2cnc3c(NC=O)cc(-c4ccc(N5CCN(C)CC5)cc4)cn23)c1	16µM*	?	75	-14%	?	?
COc1ccc2sc(N(Cc3cccnc3)C(=O)C3=COCCO3)nc2c1	/	/	/	-8%	/	/
Cn1c(=O)c2c(nc(CN3CCN(c4ccccc4)CC3)n2Cc2c(F)cccc2Cl)n(C)c1=O	21µM*	-7%	32	0%	8.2µM*	0%
COC(=O)C1=C(C)N(Cc2ccccc2)C(=NCCc2ccccn2)N[C@H]1c1cccc(C(F)(F)F)c1	7.3µM*	-11%	-27	?	15µM*	-22%
N/C(=N\OC(=O)c1ccccc1Cl)c1cccc([N+](=O)[O-])c1	-7%	9%	11	35%	?	18%
Cc1ccc(C(=O)N/C(=C/c2cn(-c3ccccc3)nc2-c2ccccc2)C(=O)O)cc1	7%	-1%	-15	2%	7%	0%
CCCc1noc(-c2nc(-c3ccc4c(c3)OCO4)no2)n1	/	/	/	-43%	/	/
Cc1ccc(CNC(=O)Nc2c(NCc3ccccc3)c3ccccc3oc2=O)cc1	/	/	/	-27%	/	/
CCC/C(C(=O)NCCO)=C1/c2ccccc2C(=O)N1c1ccccc1	1%	0%	29	-7%	?	?
CCOCCCNC(=S)NNC(=O)CCn1nc(C)c(Br)c1C	2%	2.5µM*	0	19%	-12%	0.89µM*
CC(=O)N(Cc1ccc(F)cc1)C1=C(NCc2ccccc2)C(=O)c2ccccc2C1=O	1.6µM*	5µM*	-93*	/	1.3µM*	4.5µM*
Cc1ccccc1CC1(CO)CCCN(C(=O)c2ccc(F)cc2)C1 (configuration not stated)	?	4%	-13	-12%	?	0%
CCOC(=O)N1CCN(S(=O)(=O)c2ccc(F)c(C(=O)Nc3ccc(C(C)C)cc3)c2)CC1	18µM*	-11%	1	-1%	18µM*	-11%
O=C(NCC1CCCC(CNC(=O)Nc2ccc(Cl)cn2)C1)Nc1ccc(Cl)cn1 (configuration not stated)	?	?	-83*	-36%	?	?
N#Cc1ccc(C(=O)N2CCCCCNC(=O)[C@@H]3CCC[C@@H]32)cc1	/	/	/	7%	/	/
O=C(CCNS(=O)(=O)c1ccccc1C(F)(F)F)N1CCN(C(c2ccccc2)c2ccccc2)CC1	12µM*	-10%	-4	2%	8.2µM*	-4%
COc1ccc(N2CCN(C(=O)CCCn3c(=O)[nH]c4ccsc4c3=O)CC2)cc1	-22%	8%	-2	10%[57.4 µM]	-13%	13%
SMILES	TDP1 cell CPT	HT1080 IDH1KD tx	IL-1B inflam inh	12-LOX inh	TDP1 cell noCPT	HT1080NT lethal
CC1CCCN(C(C(=O)Nc2ccc3c(c2)OCO3)c2ccccc2)C1 (configuration not stated)	15µM*	-6%	24	9%	16µM*	-21%
COc1ccccc1C(C[N+](=O)[O-])c1c(N)n(C)c(=O)n(C)c1=O (configuration not stated)	3.7µM*	?	-58*	?	2.3µM*	?
CC(C)OCCCNc1sc(S(=O)(=O)c2ccccc2)nc1S(=O)(=O)c1ccc(Cl)cc1	?	/	/	5%	18µM*	/
O=C(CSc1nc2ccccc2o1)Nc1ccc(N2CCOCC2)c(Cl)c1	-28%	15%	12	-17%	?	8%
Cc1onc(-c2c(F)cccc2Cl)c1C(=O)Nc1sc2c(c1C#N)CCC(C(C)(C)C)C2 (configuration not stated)	?	-29%	?	?	16µM*	-7%
CCOc1cc(C(=O)NC(=S)Nc2cccnc2)cc(OCC)c1OCC	?	8%	-8	-18%	23µM*	-6%
CNC(=O)c1ccc(-c2nc(CN3CCN(C(=O)Nc4cc(Cl)ccc4C)CC3)c(C)o2)cc1	/	/	/	-46%	/	/
CCCN(C(=O)COc1ccc2c(C)cc(=O)oc2c1C)C1CCS(=O)(=O)C1 (configuration not stated)	/	/	/	26%	/	/
COC(=O)c1c(NC(=O)c2ccc([N+](=O)[O-])o2)sc2c1CCN(C(C)C)C2	0.58µM*	4.6µM*	-97*	0%	0.82µM*	21µM*
CC(C)NC(=O)N(C)C[C@H]1Oc2ccc(NC(=O)CCC(F)(F)F)cc2C(=O)N([C@H](C)CO)C[C@@H]1C	10%	27%	22	4%	0%	5%
COc1ccccc1NC(=O)CCCOc1cc(=O)n(C)c2ccccc12	?	/	/	-10%	21µM*	/
COc1ccc(-c2cc(C(=O)OCC(=O)c3c(N)n(C)c(=O)n(C)c3=O)c3ccccc3n2)cc1	4.1µM*	12%	-53*	-1%	1.6µM*	20%
CN(c1cccc(NC(=O)Nc2cccc(Cl)c2)c1)S(C)(=O)=O	?	-2%[9.24 µM]	-25	?	16µM*	-29%
O=C(c1ccccc1)c1ccc(OCCCCN2CCCCC2)cc1	-18%	-7%	-11	?	-1%	-13%
Cc1cc(C)n(CCC(=O)N/N=C/c2c(O)ccc3ccccc23)n1	5.8µM*	?	106	?	4.6µM*	?
Cc1cc(C)cc(OCCOC(=O)c2cc(Cl)ccc2O)c1	/	/	/	30%	/	/
Cn1nc(-c2ccccn2)nc2c(=O)n(C)c(=O)nc1-2	0.65µM*	1.6µM*	-94*	?	0.52µM*	1.8µM*
Oc1ccc(-c2sc(Nc3ccccc3)n[n+]2-c2ccc(F)cc2)cc1	-10%	1%	16	?	-11%	0%
